Compounds with a hit are over-represented: about 3.7% of the library has one in this group of screens.
ATXN viability: cell viability loss in ATXN counter-screen; S2 cells (HEK-293 line with an ATXN2-luciferase reporter) viability, CellTiter-Fluor protease fluorescence, 24 h; Potency, µM (doses to about 56.7 µM), hits mostly cytotoxic; hit rate 0.49% among 400,000; also: nearly all actives have a fitted effect of over 40% in size
ATXN2 expr inh: ATXN2 expression inhibition. HEK-293 ATXN2-luciferase reporter, luminescence, 24 h. AID 1745845. Potency, µM (highest dose often 57 µM), for the others: top-dose activity change, negative = inhibition, hits mostly inhibitors. hit rate 0.72% among 360,000; also: % is scaled to controls: 0 for no effect and ±100 for the full control effect; nearly all actives have a fitted effect of over 55% in size
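ATXN2-luciferase reporter cells (luciferase flanked by upstream and downstream ATXN2 gene portions) were treated 24 h at 37 °C with compounds at up to 57 uM. SteadyGlo luminescence gave expression; GF-AFC fluorescence gave viability.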
TGFb SMAD3 inh: inhibitors of TGF-b signaling | hit rate 1.2% among 410,000 | Potency, µM (series often up to 46.1 µM), for the others: top-dose activity, negative = inhibition, actives largely listed as inhibitors | AID 588855 | HepG2 CAGA-GFP TGF-b/SMAD3 reporter, GFP fluorescence, 18 h; TGF-beta stimulated, 500 pg/mL final; also: % is scaled to controls: 0 for no effect and ±100 for the full control effect; nearly all actives have a fitted effect of over 65% in size
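Inhibition of TGF-beta-driven CAGA-GFP reporter expression in HEPG2 cells is measured by cellular GFP fluorescence after 18 h stimulation with 500 pg/mL recombinant TGF-beta in 1% FBS medium at 37 degrees C.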
GLP-1R agonist: agonists of human GLP-1 receptor | P43220 | HEK293 GLP-1R CRE-luciferase, luminescence, 4-6 h; cells express a hypersensitive GLP-1R form | Potency, µM (highest dose often 45.6 µM), for the others: at the highest dose activation, usual class: activators | hit rate 0.007% among 380,000 | AID 624172; also: % of control where 0% means no effect
Target sequence (P43220 whole entry, looked up): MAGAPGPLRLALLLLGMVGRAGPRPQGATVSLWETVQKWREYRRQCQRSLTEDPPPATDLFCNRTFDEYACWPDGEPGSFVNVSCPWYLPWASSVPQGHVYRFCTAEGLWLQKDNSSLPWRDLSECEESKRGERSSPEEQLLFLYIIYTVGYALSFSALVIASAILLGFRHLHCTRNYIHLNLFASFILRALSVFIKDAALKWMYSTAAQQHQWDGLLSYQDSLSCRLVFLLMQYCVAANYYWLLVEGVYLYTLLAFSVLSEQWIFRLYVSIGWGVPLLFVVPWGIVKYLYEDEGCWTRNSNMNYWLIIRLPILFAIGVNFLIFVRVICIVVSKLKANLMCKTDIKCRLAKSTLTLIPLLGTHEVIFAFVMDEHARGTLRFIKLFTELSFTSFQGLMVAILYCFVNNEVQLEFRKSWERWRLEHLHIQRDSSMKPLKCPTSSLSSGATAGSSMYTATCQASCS
HepG2 tox-1: HepG2 cytotoxicity, counter-screen for TGF-b inhibitors | hit rate 0.76% among 410,000 | Potency, µM (doses to about 46.1 µM), for the others: top-dose activity change, negative = cytotoxicity, most hits filed as cytotoxic | HepG2 CAGA-GFP viability, ATP luminescence, 18 h
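HepG2 CAGA-GFP cells (1000/well, DMEM with 1% FBS) received compound, then TGF-beta at 500 pg/mL final, and were incubated 18 hours at 37 degrees C. Viability was read by CellTiter-Glo luminescence. Media-only wells were set as complete cell-killing and DMSO as no toxicity.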
GLP1R inv ag: acts as inverse agonist at human GLP-1 receptor | Potency, µM (top dose mostly 38.3 µM), for the others: top-dose activity change, negative = inhibition, hits mostly inhibitors | AID 624417 | P43220 | HEK293 GLP-1R CRE-luciferase, luminescence, 24 h; GLP-1R form is constitutively active | hit rate 1.6% among 410,000; also: % is scaled to controls: 0 for no effect and ±100 for the full control effect; nearly all actives have a fitted effect of over 55% in size
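Stable HEK293 clone (constitutively active GLP-1R + cAMP-response luciferase); 200 cells/uL plated, 12 h pre-culture, compound 24 hr, 37 deg C/5% CO2; detection reagent 12 min RT; luminescence.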
TGFb confirm: TGF-b pathway inhibition, cherry-pick retest | shares compounds with TGFb SMAD3 inh | HepG2 CAGA-GFP TGF-b reporter, GFP fluorescence, 18 h; cells stimulated with TGF-beta, 500 pg/mL | Potency, µM (top dose mostly 46.1 µM), inactives show at the highest dose activity, negative = inhibition, actives largely listed as inhibitors | hit rate 63% among 1,600; also: % is scaled to controls: 0 for no effect and ±100 for the full control effect; nearly all actives have a fitted effect of over 65% in size
HepG2 tox-2: toxic to HepG2 cells in TGF-b counterscreen; shares compounds with TGFb SMAD3 inh; HepG2 CAGA-GFP viability, ATP luminescence, 18 h; cells stimulated with TGF-beta, 500 pg/mL; Potency, µM (titrated, usually from 46.1 µM), for inactives: at the highest dose activity, negative = cytotoxicity, actives largely listed as inhibitors; hit rate 27% among 1,600; also: % is scaled to controls: 0 for no effect and ±100 for the full control effect; nearly all actives have a fitted effect of over 70% in size
TGFb CCL64 inh: blocks TGF-b signaling in CCL64 reporter cells; hit rate 41% among 1,600; CCL64 CAGA-GFP reporter, TGF-b stimulated, GFP fluorescence, 18 h; shares compounds with TGFb SMAD3 inh; Potency, µM (highest dose often 46.1 µM), without a hit: top-dose activity, negative = inhibition, most hits filed as inhibitors; AID 720536; also: nearly all actives have a fitted effect of over 65% in size
COP TGFb inh: TGF-b inhibition validated with COP promoter; shares compounds with TGFb SMAD3 inh; HepG2 COP-GFP TGF-b reporter, GFP fluorescence, 18 h; cells stimulated by added recombinant TGF-beta; Potency, µM (doses to about 46.1 µM), for inactives: at the highest dose activity, negative = inhibition, usual class: inhibitors; hit rate 3% among 1,600; AID 720537; also: nearly all actives have a fitted effect of over 70% in size
Numbers without * were called inactive; i = inactive; ? = inconclusive; . = not tested or not shown. Calls follow the shape of the dose curve; as a rule, active = well fitted curve in the direction sought with a large enough effect; inconclusive = small, poorly fitted or top-dose-only effect, or another doubt; inactive = no such curve, though single readings can be large; an effect the other way counts as inactive or inconclusive. Potency is read from the fitted curve at half-maximal effect.

SMILES	ATXN viability	ATXN2 expr inh	TGFb SMAD3 inh	GLP-1R agonist	HepG2 tox-1	GLP1R inv ag	TGFb confirm	HepG2 tox-2	TGFb CCL64 inh	COP TGFb inh
OC1C(Br)=Cc2ccccc21 (stereo not drawn)	.	.	5.7%	.	-12.1%	.	.	.	.	.
Cc1ccc(NCCC(=O)c2cccc([N+](=O)[O-])c2)cc1	i	10.5%	10µM*	-0.5%	-73.1%	13.8%	23.1µM*	?	?	18.6%
COc1cccc(CNC(=O)C(C)n2ccc3cc(S(=O)(=O)N4CCCC4)ccc32)c1 (stereo not drawn)	i	5.3%	-2.1%	9.0%	-2.3%	-21.6%	.	.	.	.
COc1ccc(C(=O)NN(C)c2nc(C(F)(F)F)nc3ccccc23)cc1	?	26.7%	?	4.4%	-22.8%	-67.8%	?	-16.5%	?	-15.0%
Cc1nc2c(-c3ccccc3)c(C)[nH]n2c(=O)c1Cc1ccc(C(C)C)cc1	i	?	-9.5%	.	-39.4%	-29.8%	.	.	.	.
COC(=O)c1c(NC(=O)c2ccc([N+](=O)[O-])o2)sc2c1CCN(C(C)C)C2	?	?	20µM*	-4.9%	-8.1%	?	2.59µM*	10.3µM*	25.9µM*	35.8%
O=C(c1ccc(F)cc1)n1nc(-c2cccnc2)nc1NCc1ccc(F)cc1	i	-11.6%	-16.6%	.	-23.2%	14.0%	.	.	.	.
Cc1ccccc1OCC(O)CNC1CCC(NCC(O)COc2ccccc2C)CC1 (stereo not drawn)	?	?	5.62µM*	-9.6%	1.78µM*	1.26µM*	4.61µM*	5.17µM*	?	?
CCOc1ccc(C=Nc2ccc(/C=C/c3ccnc4ccccc34)cc2)cc1OCC	.	.	-16.4%	.	-33.4%	.	.	.	.	.
CCc1noc(-c2ccc(NCc3ccccc3)c([N+](=O)[O-])c2)n1	i	29.1%	-20.1%	.	-14.2%	7.3%	.	.	.	.
CC(NC1=CC(=O)c2cccnc2C1=O)C(O)c1ccccc1 (stereo not drawn)	?	?	5.01µM*	-33.6%	5.01µM*	?	5.8µM*	5.17µM*	?	13µM*
CC(C)=CCC/C(C)=C/CNC(=O)C[C@H]1C[C@H](C(=O)N2CCOCC2)[C@@]2(C)c3[nH]c4ccc(Cl)cc4c3CCN2C1=O	i	3.6%	10µM*	6.3%	17.8µM*	5.9%	13µM*	?	13µM*	-20.1%
O=c1c2ccccc2nc(-c2ccc(Cl)cc2)n1CCCOc1ccccc1F	i	6.7%	2.5%	.	-2.3%	1.9%	.	.	.	.
CCN([C@H](CO)CC(C)C)S(=O)(=O)c1ccccc1	i	-2.2%	-2.1%	-1.6%	-7.8%	8.3%	.	.	.	.
Cc1ccc(S(=O)(=O)Nc2ccccc2C(=O)Nc2nc(-c3ccc(F)cc3)cs2)cc1	?	?	5.62µM*	-18.1%	-34.4%	3.16µM*	5.17µM*	5.8µM*	5.17µM*	93.6%
NC(=O)CC(NC(=O)Cc1cccc2ccccc12)c1ccc(N2CCC(Br)CC2)c([N+](=O)[O-])c1 (stereo not drawn)	?	?	12.6µM*	3.6%	-27.8%	-24.2%	?	-12.4%	?	-4.8%
COc1cccc(N2C(C(C)=O)=NN(c3ccccc3)C2c2ccc(N3CCOCC3)cc2)c1 (stereo not drawn)	i	14.1%	7.2%	-5.5%	-26.0%	-18.1%	.	.	.	.
COc1ccc(CSc2ccc(-c3nc4ccccn4c3NCc3ccccc3)cc2OC)cc1	i	-26.7%	?	10.3%	-21.2%	?	.	.	.	.
CCOc1cc(/C=C\[N+](=O)[O-])ccc1OCC(=O)Nc1ccccc1C	?	.	7.94µM*	4.1%	8.91µM*	?	2.91µM*	8.2µM*	2.91µM*	?
COc1ccc(-c2c(C)[nH]n3c(=O)c(Cc4ccccc4)c(C)nc23)cc1	i	-3.4%	?	-11.8%	-44.2%	?	.	.	.	.
O=S(=O)(Nc1ccc2c(c1)OCCO2)c1ccc2oc3ccccc3c2c1	i	-38.9%	10µM*	?	-31.5%	0.0%	23.1µM*	?	?	36.5%
O=C(C1=C[C@@H](C2CCCCC2)C[C@@H](OCc2ccc(CO)cc2)O1)N1CCN(Cc2ccc3c(c2)OCO3)CC1	?	?	11.2µM*	14.0%	7.2%	?	20.6µM*	-28.5%	?	54.7%
COc1cccc(CNC(=O)c2ccc(-c3nc(CS(=O)c4ccccc4)c(C)o3)cc2)c1 (stereo not drawn)	i	0.0%	?	.	1.1%	-16.9%	.	.	.	.
Cc1ncc2c(c1CNC(=O)c1cncs1)CCN(C(=O)c1ccc(-c3ccccc3)cc1)C2	i	.	.	.	.	.	.	.	.	.
COc1ccc2[nH]c3c(c2c1)CCN1C(=O)C(CC(=O)NCCC2=CCCCC2)C[C@H](C(=O)N(C(C)C)C(C)C)[C@@]31C (stereo partly drawn)	?	?	10µM*	-2.3%	-70.4%	10µM*	?	-19.8%	?	39.4%
O[C@H](c1cc(C(F)(F)F)nc2c(C(F)(F)F)cccc12)[C@H]1CCCCN1	i	.	.	.	.	.	.	.	.	.
O=S(=O)(Nc1cccc(-c2ccc(N3CCCCC3)nn2)c1)c1ccc(Cl)s1	?	-14.3%	?	.	-39.8%	?	.	.	.	.

Screening data (PubChem)
